Several values for one entry are separate records, joined by “and”; a condition that tells them apart may be missing. Equal values may be shown once. Unmarked numbers belong to inactive results. Inconclusive results are not listed. A call without a number means that no potency is given here. Activity calls are given as the source filed them. Unless noted, the call rests on the fitted dose curve; in most records, active means well fitted curve in the direction sought with a large enough effect; inconclusive means small, poorly fitted or top-dose-only effect, or another doubt; inactive means no such curve, though single readings can be large; an effect the other way counts as inactive or inconclusive.
Legend:
[1] = target: Peroxisome proliferator-activated receptor alpha (Homo sapiens) (UniProt Q07869); test: qHTS assay for small molecule agonists of the peroxisome proliferator-activated receptor alpha (PPARalpha) signaling pathway (AID 651778); conditions: PathHunter PPARalpha complementation, chemiluminescence, 6 h; active compounds read high
Procedure, shortened: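 Chemiluminescence from complemented enzyme reported PPARalpha activation in cells after 6 hr of compound treatment at 37 C. The detection reagent was incubated for 60 min at room temperature, and compounds were scored as agonists.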

[2] = target: Arylsulfatase A (Homo sapiens) (UniProt P15289); test: qHTS screen for enhancers of Arylsulfatase A (ASA1): LOPAC Validation Assay (AID 720538); conditions: ASA enzyme activity, LOPAC qHTS enhancer assay; series mostly up to 57.5 µM
Procedure, shortened: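 Cell-based enhancement test: residual ASA activity in SV40-transformed I179S patient fibroblasts is measured by pNCS turnover (0.5mM final, 14h, room temperature) following 48h compound incubation; higher fluorescence indicates activation.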

[3] = qHTS for compounds that reverse cellular toxicity of Amyloid beta (A-beta) peptide in yeast: LOPAC Validation Assay (AID 720559); conditions: yeast expressing A-beta; series mostly up to 46.1 µM
Procedure, shortened: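 Here, A-beta-toxic yeast grow with test compounds at 30 C for 48 hr before optical density at 600 nm is recorded; data are normalized against DMSO and the FeCl3-clioquinol control.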

[4] = qHTS for Activators of Parkin Expression: LOPAC Validation Assay (NLuc Reporter) (AID 720572; further: potency means the concentration at half of the fitted maximal effect); conditions: Parkin promoter NanoLuc reporter cells, luminescence; series mostly up to 46.1 µM
Procedure, shortened: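 Compound effects on Parkin promoter activity were measured as NanoLuc luminescence after 24 h at 37 C. The neuronal reporter line also carried FLuc, which was read first. LOPAC compounds were tested at 7 concentrations, with normalization to DMSO (0%) and positive control (100%).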

[5] = qHTS for Activators of Parkin Expression: LOPAC Validation Assay (FLuc Reporter) (AID 720573); conditions: Cell line, PRKN promoter firefly luciferase reporter, vehicle wells = 0, positive control = 100%; series mostly up to 46.1 µM
Procedure, shortened: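 Readout is FLuc luminescence from neuronal reporter cells (Parkin promoter, FLuc plus NLuc) after 24 h compound exposure in dose response. Values normalized to neutral DMSO and positive-control compounds.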

[6] = qHTS assay for small molecule agonists of the antioxidant response element (ARE) signaling pathway measured by Nrf2-dependant transcriptional activity (AID 720636; active means well fitted curve in the direction sought with a large enough effect in the repeat runs; an effect the other way counts as inactive or inconclusive;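 further: HepG2 cells with an ARE-driven luciferase reporter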); conditions: ARE-luc HepG2, Nrf2 luciferase reporter, 16 h; series mostly up to 92.4 µM
Procedure, shortened: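 Cells: ARE-luc HepG2 with Nrf2-responsive luciferase. Medium contained 1% dialyzed FBS. Compound exposure lasted 16 hr at 37 C and 5% CO2, followed by ONE-Glo luciferase detection.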

[7] = qHTS assay for small molecule agonists of the antioxidant response element (ARE) signaling pathway measured by Nrf2-dependant transcriptional activity - cell viability counter screen (AID 720653; active means well fitted curve in the direction sought with a large enough effect in the repeat runs; an effect the other way counts as inactive or inconclusive); conditions: ARE-bla HepG2 viability, CellTiter-Glo ATP luminescence, 16 h; max response: active compounds read low
Procedure, shortened: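 Cytotoxicity counter screen: intracellular ATP quantified by CellTiter-Glo luminescence in the same ARE-bla HepG2 plates, after 16 h compound exposure and a 2 h beta-lactamase substrate step.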

[8] = target: T1, Hexokinase-4 (Homo sapiens) + Glucokinase regulatory protein (Homo sapiens) (UniProt P35557+Q14397); test: qHTS assay for inhibitors of recombinant human GCK-GKRP interaction: ADP-Glo assay (AID 743206); conditions: ADP-Glo luminescence, 60 min, 0% = vehicle-only wells with enzyme present; series mostly up to 76.9 µM
Procedure, shortened: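 Pin-transferred compounds meet a 15 nM GST-GCK/15 nM FLAG-GKRP/2 uM S6P mix (dispense concentrations). ATP is then added to 0.4 mM final with 5 mM glucose, and the reaction runs 60 min at room temperature. ADP is quantified luminescently.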

[9] = target: T1, Hexokinase-4 (Homo sapiens) + Glucokinase regulatory protein (Homo sapiens); test: qHTS assay for inhibitors of recombinant human GCK-GKRP interaction: HTRF assay (AID 743207); conditions: recombinant GCK-GKRP HTRF binding, 60 min, with sorbitol-6-phosphate; series mostly up to 57.5 µM
Procedure, shortened: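 Titration screening format: recombinant GST-GCK and FLAG-GKRP at 5 nM, S6P at 2 uM, labelled anti-tag antibodies, 60 min at RT, dual-wavelength HTRF readout.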

[10] = qHTS Assay for Identifying Gametocytocidal Compounds (AID 743244);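 further: actives lower the fluorescent signal which means gametocytes are killed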; conditions: P. falciparum 3D7 stage III-V gametocytes, alamarBlue, 72 h; max response: active compounds read low
Procedure, shortened: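 Viability read-out was resazurin reduction (alamarBlue, 24 h) measured at Ex 525/Em 598 nm. Beforehand, late-stage (III-V) 3D7 P. falciparum gametocytes at 20,000 cells/well were incubated with compound 72 h at 37C under 5% CO2.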

[11] = qHTS assay for cell viability of HEK293 cells (AID 743288); conditions: ATP luminescence (CellTiter-Glo), 18 h; max response: active compounds read low; further: nearly all actives have a fitted effect of over 50% in size
Procedure, shortened: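 HEK293, 18 h, 37 C, ATP luminescence. Cells at 2,000/well were allowed at least 5 h to settle before dosing; CellTiter-Glo developed 30 min at RT.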

[12] = qHTS assay for cell viability of the p53RE-bla HCT-116 cell line (AID 743292); conditions: p53RE-bla HCT-116 viability, ATP luminescence, 16 h; series mostly up to 95 µM; further: nearly all actives have a fitted effect of over 55% in size
Procedure, shortened: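 HCT-116 p53RE-bla cells seeded 4,000/well; 5 h at 37 C; compound (DMSO) added; 16 h at 37 C; CellTiter-Glo added, 30 min RT; luminescence read.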

[13] = target: T1, Hexokinase-4 (Homo sapiens) + Glucokinase regulatory protein (Homo sapiens); test: qHTS assay for inhibitors of recombinant human GCK-GKRP interaction: Diaphorase-coupled assay (AID 743205); conditions: G6PDH/diaphorase resorufin fluorescence; series mostly up to 57.5 µM
Procedure, shortened: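 Signal derives from resorufin generated by diaphorase, linked to GCK turnover of glucose (5 mM) and ATP (0.4 mM). Enzyme complex was added after a 20-minute compound preincubation and monitored for 30 minutes.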

[14] = qHTS assay for small molecule disruptors of the mitochondrial membrane potential - 5 hr assay (AID 651755; calls by dose curve; further: nearly all actives have a fitted effect of over 40% in size); conditions: JC-1-type ratio dye; series mostly up to 92.2 µM
Procedure, shortened: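 Membrane-potential dye readout: red aggregate (540 ex/590 em) versus green monomer (490 ex/535 em) fluorescence after 30 min dye loading, following 5 hr compound exposure at 37C of overnight-plated HepG2 cells.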

[15] = target: Tumor necrosis factor (Homo sapiens) (UniProt P01375); test: qHTS assay to identify small molecules that stimulate Tumor Necrosis Factor-alpha (TNF-alpha) secretion (AID 651757; active means well fitted curve in the direction sought with a large enough effect in the signal ratio; the % refers to the signal ratio); conditions: Human cells, HTRF 665/615 ratio; series mostly up to 92.2 µM
Procedure, shortened: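 Using 3000 THP-1 cells per well, compounds and controls were applied for 17 hrs at 37 C. Detection followed with two labeled anti-TNF-alpha antibodies (cryptate donor, XL665 acceptor) for 3 hr at room temperature, measured by TR-FRET.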

[16] = target: Nuclear receptor ROR-gamma (Homo sapiens) (UniProt P51449); test: qHTS assay for small molecule antagonists of the retinoid-related orphan receptor gamma (ROR-gamma) signaling pathway (AID 651802); conditions: ROR-gamma antagonist cell reporter assay; series mostly up to 92.2 µM; further: nearly all actives have a fitted effect of over 60% in size; further: potency means the concentration at half of the fitted maximal effect
Procedure, shortened: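 Doxycycline-induced reporter activity in engineered CHO cells (TET-inducible ROR, RORE-LUC) was measured by luminescence after 16hr compound exposure at 37C.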

[17] = qHTS assay for small molecule antagonists of the retinoid-related orphan receptor gamma (ROR-gamma) signaling pathway - cell viability counter screen (AID 720652; active means well fitted curve in the direction sought with a large enough effect in the repeat runs; an effect the other way counts as inactive or inconclusive;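 further: CHO reporter cells with doxycycline-induced ROR-gamma expression; compound exposure lasted 16 hr before ATP read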); conditions: RORgamma reporter cell line viability counter screen; series mostly up to 92.2 µM
Procedure, shortened: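 ATP-based viability readout in the ROR-gamma reporter CHO cells after 16 hr compound exposure under doxycycline induction.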

[18] = target: Tyrosine-protein kinase Yes (Homo sapiens) (UniProt P07947); test: qHTS for small molecule inhibitors of Yes1 kinase: Primary Screen (AID 686947); conditions: Yes1 kinase biochemical qHTS inhibition; series mostly up to 76.9 µM; further: nearly all actives have a fitted effect of over 60% in size
Procedure, shortened: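 In this qHTS format, inhibition is expressed relative to DMSO controls with enzyme (maximum) and without enzyme (minimum). The 60 min room-temperature reaction uses 0.1 mM ATP, with ADP detected by luminescence.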

[19] = qHTS for small molecule inhibitors of Yes1 kinase: Counter Assay (AID 686950); conditions: series mostly up to 76.9 µM;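 further: no kinase present so only ADP-Glo detection of a fixed ADP amount is tested; luminescence from ADP-Glo reporting ADP in a fixed ATP and ADP mixture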
Procedure, shortened: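 ADP-Glo luminescence read after a 60 min room-temperature incubation of compound with an ATP/ADP mix (0.08 mM/0.02 mM) and no kinase, following a 20 min compound preincubation. Signal scaled between ATP+ADP (max) and 0.1 mM ATP-only (min) wells; Tris pH 7.5, Mg2+, DTT.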

T1 sequence (P35557 whole entry, looked up): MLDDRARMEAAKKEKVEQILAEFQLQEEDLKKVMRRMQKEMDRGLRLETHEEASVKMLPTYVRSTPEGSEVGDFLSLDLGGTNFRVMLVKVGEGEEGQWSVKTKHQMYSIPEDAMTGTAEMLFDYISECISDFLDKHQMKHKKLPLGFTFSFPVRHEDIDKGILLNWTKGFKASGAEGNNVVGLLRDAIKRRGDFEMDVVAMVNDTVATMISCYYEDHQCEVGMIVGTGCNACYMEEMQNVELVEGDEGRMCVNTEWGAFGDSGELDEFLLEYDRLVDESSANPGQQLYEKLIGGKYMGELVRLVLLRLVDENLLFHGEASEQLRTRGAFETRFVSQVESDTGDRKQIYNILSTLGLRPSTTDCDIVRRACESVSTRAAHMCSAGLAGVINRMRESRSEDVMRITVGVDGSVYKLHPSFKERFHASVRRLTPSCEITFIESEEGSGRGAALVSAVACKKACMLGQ
T1 sequence (Q14397 whole entry, looked up): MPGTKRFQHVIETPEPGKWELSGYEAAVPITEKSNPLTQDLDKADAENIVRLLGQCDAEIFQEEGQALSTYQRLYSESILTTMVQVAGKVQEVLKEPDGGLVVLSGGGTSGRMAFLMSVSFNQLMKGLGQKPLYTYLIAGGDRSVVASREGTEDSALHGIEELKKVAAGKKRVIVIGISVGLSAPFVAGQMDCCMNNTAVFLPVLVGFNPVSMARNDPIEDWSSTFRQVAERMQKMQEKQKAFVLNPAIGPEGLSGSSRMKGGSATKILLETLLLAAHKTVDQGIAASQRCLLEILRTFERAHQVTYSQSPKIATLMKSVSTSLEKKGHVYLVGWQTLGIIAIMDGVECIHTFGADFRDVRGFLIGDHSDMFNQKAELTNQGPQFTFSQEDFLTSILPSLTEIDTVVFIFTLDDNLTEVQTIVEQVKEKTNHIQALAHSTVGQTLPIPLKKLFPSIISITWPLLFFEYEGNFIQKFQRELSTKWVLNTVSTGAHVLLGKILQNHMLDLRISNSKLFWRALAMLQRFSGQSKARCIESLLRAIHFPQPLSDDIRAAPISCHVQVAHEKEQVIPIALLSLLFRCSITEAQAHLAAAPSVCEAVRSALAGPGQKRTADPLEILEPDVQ
Sequence of Arylsulfatase A (Homo sapiens) (P15289 whole entry, looked up): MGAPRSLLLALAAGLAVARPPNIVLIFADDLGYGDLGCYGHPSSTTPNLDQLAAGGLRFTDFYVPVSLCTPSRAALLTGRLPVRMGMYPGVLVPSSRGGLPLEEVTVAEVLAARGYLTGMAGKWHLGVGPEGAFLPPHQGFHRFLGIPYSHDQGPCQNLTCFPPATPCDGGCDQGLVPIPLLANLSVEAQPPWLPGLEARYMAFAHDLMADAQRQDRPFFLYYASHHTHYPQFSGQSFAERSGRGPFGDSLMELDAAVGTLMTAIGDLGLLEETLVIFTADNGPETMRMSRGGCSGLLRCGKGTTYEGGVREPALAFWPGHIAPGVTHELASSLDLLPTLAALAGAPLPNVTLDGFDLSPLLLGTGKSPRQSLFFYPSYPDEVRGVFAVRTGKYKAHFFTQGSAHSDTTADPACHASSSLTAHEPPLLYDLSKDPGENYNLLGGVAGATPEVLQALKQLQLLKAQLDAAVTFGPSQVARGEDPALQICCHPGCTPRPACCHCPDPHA
Sequence of Peroxisome proliferator-activated receptor alpha (Homo sapiens) (Q07869 whole entry, looked up): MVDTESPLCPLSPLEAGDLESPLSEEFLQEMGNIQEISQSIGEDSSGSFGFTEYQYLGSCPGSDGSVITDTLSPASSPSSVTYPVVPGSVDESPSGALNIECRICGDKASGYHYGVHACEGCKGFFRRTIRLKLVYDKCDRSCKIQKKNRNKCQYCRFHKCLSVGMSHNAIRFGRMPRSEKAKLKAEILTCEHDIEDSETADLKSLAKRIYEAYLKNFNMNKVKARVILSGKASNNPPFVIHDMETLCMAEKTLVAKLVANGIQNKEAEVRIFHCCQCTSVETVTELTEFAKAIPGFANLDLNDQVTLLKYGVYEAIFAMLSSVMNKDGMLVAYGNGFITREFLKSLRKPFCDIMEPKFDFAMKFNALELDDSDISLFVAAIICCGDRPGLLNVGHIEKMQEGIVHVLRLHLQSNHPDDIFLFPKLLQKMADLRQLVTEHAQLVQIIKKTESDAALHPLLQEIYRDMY
Sequence of Nuclear receptor ROR-gamma (Homo sapiens) (P51449 whole entry, looked up): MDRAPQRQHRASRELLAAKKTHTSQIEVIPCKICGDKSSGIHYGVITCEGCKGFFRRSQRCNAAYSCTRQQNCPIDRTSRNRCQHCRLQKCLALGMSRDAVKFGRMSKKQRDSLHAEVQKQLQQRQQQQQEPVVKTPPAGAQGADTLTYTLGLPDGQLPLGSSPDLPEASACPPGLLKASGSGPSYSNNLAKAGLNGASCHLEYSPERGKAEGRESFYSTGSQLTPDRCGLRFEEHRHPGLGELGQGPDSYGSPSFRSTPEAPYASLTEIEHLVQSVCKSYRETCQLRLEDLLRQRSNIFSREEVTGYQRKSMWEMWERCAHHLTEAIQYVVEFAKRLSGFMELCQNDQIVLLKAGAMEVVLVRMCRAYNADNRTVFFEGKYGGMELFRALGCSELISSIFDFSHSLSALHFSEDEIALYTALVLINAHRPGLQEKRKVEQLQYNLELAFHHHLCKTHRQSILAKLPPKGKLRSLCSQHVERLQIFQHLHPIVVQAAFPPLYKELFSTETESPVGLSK
Sequence of Tumor necrosis factor (Homo sapiens) (P01375 whole entry, looked up): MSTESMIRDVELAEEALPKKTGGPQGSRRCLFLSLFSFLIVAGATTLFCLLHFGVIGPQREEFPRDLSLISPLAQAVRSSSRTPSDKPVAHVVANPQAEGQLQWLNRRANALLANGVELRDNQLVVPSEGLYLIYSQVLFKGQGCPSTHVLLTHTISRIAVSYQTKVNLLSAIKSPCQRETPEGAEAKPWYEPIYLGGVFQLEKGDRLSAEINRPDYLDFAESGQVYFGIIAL
Sequence of Tyrosine-protein kinase Yes (Homo sapiens) (P07947 whole entry, looked up): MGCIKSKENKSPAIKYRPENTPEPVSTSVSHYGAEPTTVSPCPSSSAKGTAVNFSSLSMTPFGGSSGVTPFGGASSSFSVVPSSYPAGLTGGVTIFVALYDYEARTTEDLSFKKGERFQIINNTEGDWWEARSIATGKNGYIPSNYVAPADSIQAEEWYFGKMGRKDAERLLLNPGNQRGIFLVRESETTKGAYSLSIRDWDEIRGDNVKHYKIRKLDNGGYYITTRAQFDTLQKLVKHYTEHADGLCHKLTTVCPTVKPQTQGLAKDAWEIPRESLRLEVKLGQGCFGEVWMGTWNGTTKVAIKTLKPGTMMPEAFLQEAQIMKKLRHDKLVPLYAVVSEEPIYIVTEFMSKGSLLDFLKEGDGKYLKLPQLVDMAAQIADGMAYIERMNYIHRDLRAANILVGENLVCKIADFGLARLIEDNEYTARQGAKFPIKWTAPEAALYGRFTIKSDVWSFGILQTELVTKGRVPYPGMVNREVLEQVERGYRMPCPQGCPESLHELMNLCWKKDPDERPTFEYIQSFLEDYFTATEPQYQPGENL

SMILES	max response [1]	Potency [2]	outcome [3]	Potency [4]	outcome [5]	outcome [6]	max response [7]	outcome [8]	Potency [9]	max response [10]	max response [11]	outcome [12]	outcome [13]	Potency [14]	outcome [15]	Potency [16]	outcome [17]	Potency [18]	outcome [19]
C[C@]12CCC(=O)C=C1CC[C@@H]1[C@@H]2C(=O)C[C@@]2(C)[C@H]1CC[C@]2(O)C(=O)CO	-0.227%	inactive	inactive	inactive	inactive	inactive	-5.48%	inactive	inactive	-0.251% and -12.4%	-1.33%	inactive	–	–	–	–	–	–	–
C[N+](C)(C)CCOC(=O)CCC(=O)OCC[N+](C)(C)C	–	inactive	inactive	inactive	inactive	–	–	inactive	inactive	0.123% and 29.2%	–	–	inactive	–	–	–	–	–	–
CC(=O)Nc1nnc(S(N)(=O)=O)s1	-2.77%	–	inactive	inactive	–	inactive	1.81%	inactive	inactive	9.9% and 9.69%	-6.47%	inactive	inactive	–	–	–	–	–	–
CCCCNC(=O)NS(=O)(=O)c1ccc(C)cc1	-9.3% and -3.45%	inactive	inactive	inactive	–	inactive	6.42% and -5.96%	inactive	inactive	0.702% and 32.7%	2.43% and -13.2%	inactive	–	inactive	inactive	inactive	inactive	–	–
O=C(O)CCCCCCCC(=O)O	-1.61%	inactive	inactive	inactive	inactive	inactive	-8.37%	inactive	inactive	9% and 10.5%	-0.211%	inactive	inactive	–	–	–	–	–	–
COCCOC(=O)C1=C(C)NC(C)=C(C(=O)OC(C)C)C1c1cccc([N+](=O)[O-])c1 (stereo not drawn)	–	inactive	inactive	2.06 µM (active)	inactive	–	–	inactive	inactive	18.6% and 13.2%	–	–	inactive	–	–	–	–	–	–
Nc1ncn([C@@H]2O[C@H](CO)[C@@H](O)[C@H]2O)c(=O)n1	-2.48% and -2.55%	–	inactive	–	–	inactive	-13.9% and 0.747%	inactive	inactive	-3.69% and 12.2%	–	inactive	–	inactive	inactive	3.35 µM (active)	–	inactive	inactive
CCO/C([O-])=N/c1c[n+](N2CCOCC2)no1	–	inactive	inactive	inactive	inactive	–	–	inactive	inactive	-5.19%	–	–	inactive	–	–	–	–	–	–
